In PubChem BioAssay (NCATS):
Values joined by “and” are separate entries in the source; they are usually repeats but may differ in a detail not shown here. Equal values may be shown once. Records with an inconclusive call do not appear. The source holds several records for some structures; these can differ, active in one and inactive in another. Active and inactive are the calls of the source. Calls follow the shape of the dose curve; as a rule, active = well fitted curve in the direction sought with a large enough effect; inconclusive = small, poorly fitted or top-dose-only effect, or another doubt; inactive = no such curve, though single readings can be large; an effect the other way counts as inactive or inconclusive.

Tests used:
[1] = tested on: TAB165; experiment: qHTS profiling for inhibitors of Plasmodium falciparum proliferation (AID 504749); also: nearly all actives have a fitted effect of over 60% in size; also: potency is read from the fitted curve at half-maximal effect; conditions: P. falciparum in erythrocytes, SYBR Green DNA, 72 h; series mostly up to 28.7 µM
In short: (§1)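 Each compound contacts P. falciparum-infected red blood cells for 72 h at 37 C; lysis buffer (Tris, EDTA, saponin, Triton X, SYBR Green I) is added and fluorescence measured next morning; values normalized to controls.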

[2] = tested on: W2; experiment: as above; conditions: P. falciparum in erythrocytes, SYBR Green DNA, 72 h; series mostly up to 28.7 µM
In short: as §1

[3] = tested on: CRL-7250; experiment: Cytotoxic Profiling of Annotated Libraries Using Quantitative High-Throughput Screening (AID 1296008); conditions: Five cell lines viability, CellTiter-Glo ATP luminescence, 48-72 h; max response: stronger effect = lower value; also: nearly all actives have a fitted effect of over 60% in size; as to max response: % is scaled to controls: 0 for no effect and ±100 for the full control effect
In short: (§2)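 Cells exposed to compounds for 48 or 72 hr at 37 degrees Celsius. Viability read as ATP-coupled luminescence with CellTiter-Glo after 10 min at room temperature.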

[4] = tested on: HEK293; experiment: as above; conditions: Five cell lines viability, CellTiter-Glo ATP luminescence, 48-72 h; max response: stronger effect = lower value
In short: as §2

[5] = tested on: HaCat; experiment: as above; conditions: Five cell lines viability, CellTiter-Glo ATP luminescence, 48-72 h; max response: stronger effect = lower value
In short: as §2

[6] = tested on: KB-3-1; experiment: as above; conditions: Five cell lines viability, CellTiter-Glo ATP luminescence, 48-72 h; max response: stronger effect = lower value
In short: as §2

[7] = tested on: CRL-7250; experiment: qHTS assay to identify novel small-molecules to repurpose for Merkel cell carcinoma treatment (AID 1296009); conditions: MCC and control cell lines, CellTiter-Glo viability, 72 h; series mostly up to 44.8 µM; also: nearly all actives have a fitted effect of over 60% in size; also: potency is read from the fitted curve at half-maximal effect
In short: (§3)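 Dose-response viability screen; 72 hr exposure at 37 degree celsius; CellTiter-Glo added, 10 min room temperature, luminescence read; RLUs scaled between no-cell and DMSO wells.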

[8] = tested on: MCC-13; experiment: as above; conditions: MCC and control cell lines, CellTiter-Glo viability, 72 h; series mostly up to 46 µM
In short: as §3

[9] = tested on: MKL-1; experiment: as above; conditions: MCC and control cell lines, CellTiter-Glo viability, 72 h; series mostly up to 46 µM
In short: as §3

[10] = tested on: UISO; experiment: as above; conditions: MCC and control cell lines, CellTiter-Glo viability, 72 h; series mostly up to 46 µM
In short: as §3

[11] = tested on: WaGa; experiment: as above; conditions: MCC and control cell lines, CellTiter-Glo viability, 72 h; series mostly up to 46 µM
In short: as §3

[12] = tested on: NIH3T3; experiment: Cytotoxic Profiling of Annotated Libraries Using Quantitative High-Throughput Screening (AID 1296008); conditions: Five cell lines viability, CellTiter-Glo ATP luminescence, 48-72 h; max response: stronger effect = lower value; also: nearly all actives have a fitted effect of over 60% in size; as to max response: % is scaled to controls: 0 for no effect and ±100 for the full control effect
In short: as §2

[13] = tested on: HACAT; experiment: qHTS assay to identify novel small-molecules to repurpose for Merkel cell carcinoma treatment (AID 1296009); conditions: MCC and control cell lines, CellTiter-Glo viability, 72 h; at 44.8 µM (top of the series) unless noted; also: nearly all actives have a fitted effect of over 60% in size; also: potency is read from the fitted curve at half-maximal effect
In short: as §3

[14] = tested on: MKL-2; experiment: as above; conditions: MCC and control cell lines, CellTiter-Glo viability, 72 h; series mostly up to 46 µM
In short: as §3

[15] = tested on: C33A; experiment: Primary qHTS to identify gynecologic anti-cancer compounds using libraries of approved drugs and bioactive compounds (AID 1345084); conditions: Gynecologic cancer cell panel viability, ATPlite luminescence, 48 h; series mostly up to 57.5 µM; also: % is scaled to controls: 0 for no effect and ±100 for the full control effect; nearly all actives have a fitted effect of over 55% in size
In short: (§4)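 ATP-based viability (ATPlite), 1,000 cells/well, 16 h pre-incubation, 48 h compound at 37 C, 5% CO2, 15 min RT before read.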

[16] = tested on: CAOV3; experiment: as above; conditions: Gynecologic cancer cell panel viability, ATPlite luminescence, 48 h; series mostly up to 57.5 µM
In short: as §4

[17] = tested on: CASKI; experiment: as above; conditions: Gynecologic cancer cell panel viability, ATPlite luminescence, 48 h; series mostly up to 57.5 µM
In short: as §4

[18] = tested on: MCC-26; experiment: qHTS assay to identify novel small-molecules to repurpose for Merkel cell carcinoma treatment (AID 1296009); conditions: MCC and control cell lines, CellTiter-Glo viability, 72 h; series mostly up to 46 µM; also: nearly all actives have a fitted effect of over 60% in size; also: potency is read from the fitted curve at half-maximal effect
In short: as §3

[19] = tested on: NIH3T3; experiment: as above; conditions: MCC and control cell lines, CellTiter-Glo viability, 72 h; at 44.8 µM (top of the series) unless noted
In short: as §3

[20] = tested on: HEK293T; experiment: as above; conditions: MCC and control cell lines, CellTiter-Glo viability, 72 h; at 44.8 µM (top of the series)
In short: as §3

Clc1ccc(COC(Cn2ccnc2)c2ccc(Cl)cc2Cl)cc1 (configuration not stated)
active: Potency [1] 708 nM | Potency [2] 1.2 µM | Potency [10] 15 µM
23.7 µM (active) and inactive: Potency [9]
inactive: max response [3] 1.02% | outcome [3] | max response [4] -1.16% | max response [5] -11% | max response [6] -10.4% and -10.7% | outcome [7] | Potency [8] | Potency [11]

CCCN1CCC[C@@H]2Cc3nc(N)ncc3C[C@H]21
active: Potency [10] 29.9 µM
inactive: outcome [3] | max response [4] -17.9% | outcome [5] | max response [6] 14.3% | max response [12] -7.61% | outcome [7] | outcome [13] | Potency [8] | Potency [14] | Potency [11] | Potency [15] | Potency [16] | Potency [17]

CCCC1CCCCN1 (configuration not stated)
inactive: Potency [1] | Potency [2] | max response [3] -4.9% | max response [4] -7.03% | outcome [5] | max response [6] -0.9% | outcome [12] | outcome [13] | Potency [8] | Potency [18] | Potency [9] | Potency [14] | outcome [19] | Potency [10] | Potency [11] | Potency [15] | Potency [16] | Potency [17]

FC(F)(F)c1cccc(C2=CCN(CCc3ccc4ccccc4c3)CC2)c1
inactive: Potency [1] | Potency [2] | max response [3] -12.8% | outcome [4] | outcome [5] | max response [6] -4.6% | outcome [12] | outcome [13] | outcome [20] | Potency [8] | Potency [9] | Potency [14] | outcome [19] | Potency [10] | Potency [11] | Potency [15] | Potency [16] | Potency [17]

NN=C(N)N
inactive: Potency [1] | Potency [2] | outcome [3] | max response [4] -4.43% | max response [5] -1.38% | max response [6] 8.75% | max response [12] -4.47% | outcome [7] | Potency [8] | Potency [18] | Potency [9] | Potency [14] | Potency [10] | Potency [11] | Potency [15] | Potency [16] | Potency [17]

Oc1ccccc1-c1ccccc1
inactive: Potency [1] | outcome [3] | outcome [4] | max response [5] 1.64% | max response [6] 2.06% | outcome [12] | outcome [7] | outcome [20] | Potency [8] | Potency [18] | Potency [9] | Potency [14] | outcome [19] | Potency [10] | Potency [11] | Potency [15] | Potency [16] | Potency [17]
